# Rab9 prom act: qHTS Assay for Rab9 Promoter Activators; Huh7 Rab9 promoter-luciferase reporter, luminescence, 24 h; Potency, µM (titrated, usually from 9.22 µM), usual class: activators; actives 2.8% (n = 320,000); AID 485297, 2010; note: nearly all actives have a fitted effect of over 60% in size
#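 Luminescence read-out: Huh7 cells stably expressing Rab9-luciferase, treated 24 h with compound at 37 °C, then lysed with luciferase reagent for 10 min at ambient before reading.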
# ELG1 genotoxic: qHTS screen for small molecules that induce genotoxicity in human embryonic kidney (HEK293T) cells expressing luciferase-tagged ELG1 | HEK293T ELG1-luciferase reporter, luminescence, 16 h | Potency, µM (top dose mostly 46 µM), actives largely listed as activators | actives 1.3% (n = 330,000) | AID 504466, 2011; note: nearly all actives have a fitted effect of over 60% in size
#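 16 hr compound incubation (37 °C, 5% CO2) of HEK293T cells carrying luciferase-tagged ELG1; luciferase then measured by ONE-Glo luminescence after 30 min at RT.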
# NPC1 promoter act: qHTS Assay for NPC1 Promoter Activators | actives 2.4% (n = 320,000) | Potency, µM (highest dose often 9.22 µM), most hits filed as activators | Huh7 NPC1 promoter luciferase reporter, 24 h | AID 485313, 2010; note: nearly all actives have a fitted effect of over 60% in size
#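 Cells: Huh7 expressing luciferase under the NPC1 promoter, 1500/well. Seeded 2 h, compound added, incubated 24 h at 37 °C. Luciferase reagent, 10 min ambient, then luminescence.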
# FLuc counter: qHTS profiling assay for firefly luciferase inhibitor/activator using purifed enzyme and Km concentrations of substrates (counterscreen for miR-21 project); Luciferin 4-monooxygenase (Photinus pyralis), P08659; purified FLuc, Km substrates, luminescence inhibition; Potency, µM (doses to about 57.5 µM), actives largely listed as inhibitors; actives 6.9% (n = 360,000); AID 588342, 2011; note: nearly all actives have a fitted effect of over 55% in size
# Target sequence (P08659 whole entry, looked up): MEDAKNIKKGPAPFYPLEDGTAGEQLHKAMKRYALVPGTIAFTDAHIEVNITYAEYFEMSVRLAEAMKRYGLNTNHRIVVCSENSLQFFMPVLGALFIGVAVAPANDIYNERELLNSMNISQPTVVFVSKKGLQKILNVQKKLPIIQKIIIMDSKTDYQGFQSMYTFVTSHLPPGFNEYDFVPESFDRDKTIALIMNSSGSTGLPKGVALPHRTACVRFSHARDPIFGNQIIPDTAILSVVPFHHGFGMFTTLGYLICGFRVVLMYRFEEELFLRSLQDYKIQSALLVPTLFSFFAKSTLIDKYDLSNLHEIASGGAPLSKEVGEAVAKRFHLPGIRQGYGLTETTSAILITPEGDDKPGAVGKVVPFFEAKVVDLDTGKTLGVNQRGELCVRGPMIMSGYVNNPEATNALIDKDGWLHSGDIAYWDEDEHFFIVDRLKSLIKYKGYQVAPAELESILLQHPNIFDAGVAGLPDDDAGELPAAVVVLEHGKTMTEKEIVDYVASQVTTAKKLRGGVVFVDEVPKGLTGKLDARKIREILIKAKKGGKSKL
#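 Purified P. pyralis luciferase, 10 nM final, with Km-level 10 uM D-luciferin and 10 uM ATP in 50 mM Tris acetate pH 7.5, 10 mM Mg acetate, 0.01% Tween-20, 0.05% BSA; 6-point qHTS titration about 60 µM downward; luminescence read.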
# SMN2 splice enh: qHTS Assay for Enhancers of SMN2 Splice Variant Expression | HEK293 SMN2-luciferase splicing reporter, luminescence, 30-36 h | actives 2.8% (n = 210,000) | AID 1458, 2008 | Potency, µM (titrated, usually from 46.1 µM), usual class: activators; note: nearly all actives have a fitted effect of over 55% in size
#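 HEK293 cells carry an SMN2 […]–luciferase reporter in which exon 7 inclusion puts luciferase in frame. Cells were plated 10-12 h before compound addition, then incubated 30-36 h at 37C. ONE-Glo luminescence was read; sodium butyrate at 4.5 mM final served as control.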
# Numbers stand for hits; . = inactive; ? = inconclusive; / = not tested or not shown; [ ] = dose if it differs, or a comment. Compounds with a hit are over-represented: about 7.4% of the library has one in this group of screens. Calls come from the whole dose curve; as a rule, active = well fitted curve in the direction sought with a large enough effect; inconclusive = small, poorly fitted or top-dose-only effect, or another doubt; inactive = no such curve, though single readings can be large; an effect the other way counts as inactive or inconclusive.
SMILES,Rab9 prom act,ELG1 genotoxic,NPC1 promoter act,FLuc counter,SMN2 splice enh
O=C(COc1cc(Cl)c(Cl)cc1Cl)Nc1cccc(O)c1,.,?,.,1.1µM,/
COc1cc2c(cc1OC)C(c1ccc(F)cc1)N(c1cccc(C#N)c1)C(=O)C2 (stereo unspecified),/,/,/,.,.
Cc1ccc(-c2cc(-c3ccccc3Cl)[nH]n2)c(O)c1,?,?,?,.[2.3 µM],13µM
Cc1cccc(NC(=S)NC(=O)c2cccs2)n1,?,.,?,?,.
CC1CC(C)CN(C(=O)c2ccc3ccccc3c2)C1 (stereo unspecified),.,.,.,.,/
Cc1nnc2n(-c3ccccc3)c(=O)c3c4c(sc3n12)CC(C)CC4 (stereo unspecified),.,.,.,.,22µM
O=C(NCC(c1cccnc1)N1CCc2ccccc2C1)C(=O)Nc1ccccc1 (stereo unspecified),/,/,/,.,/
Cc1ccc(-c2csc(/C(C#N)=C/c3ccccc3Cl)n2)cc1,/,/,/,?,.
CCCNC(=O)Nc1nc2ccccc2s1,2.51µM,?,2.24µM,9.53µM,/
Cc1[nH]n(C(N)=S)c(=O)c1N=Nc1ccc2ccccc2c1,4µM,18µM,3.2µM,3µM,22µM
Cc1[nH]n(C(N)=S)c(=O)c1N=Nc1ccc(S(=O)(=O)N2CCCCCC2)cc1,.,.,.,5.4µM,.
CC12CCC(C(=O)NC(c3ccccc3)c3ccccc3)(OC1=O)C2(C)C (stereo unspecified),.,.,.,.,.
C/C(=N\O)c1sc(-c2ccccc2)nc1C,3.2µM,?,4µM,8.5µM,16µM
COCc1nc(-c2ccc(-c3ccc(C)cc3)nc2OC)no1,?,.,.,17µM,.
CC1CCCCN1S(=O)(=O)c1ccc(C(=O)Nc2sccc2C(N)=O)cc1 (stereo unspecified),?,?,?,21µM,20µM
CCc1cccc(NC(=O)Cn2c(C(=O)OC)cc3occc32)c1,/,/,/,.,.
COc1ccc2oc(=O)c(C(=O)Nc3cccc(C(=O)O)c3)cc2c1,/,/,/,.,0.79µM
COc1ccc(N/N=C(/N=Nc2nc(C)cc(=O)[nH]2)c2ccccc2)cc1,.,2.6µM,?,4.3µM,.
CC(C)NC(=O)c1ccc2c3n(nc2c1)-c1ccccc1CO3,?,?,0.28µM,0.43µM,/
Cc1ccc(C(=O)N/C(N)=N/c2nc3ccccc3o2)cc1,?,?,?,.,.
O=[N+]([O-])c1ccc(N/N=C/c2cccc(O)c2)cc1,.,?,.,23.9µM,/
Cc1cc2ccccn2c1C(=O)Nc1ccc(Cl)cc1,?,?,.,?,.
COC(=O)C1CCN(c2csc3ccc(Cl)cc3c2=O)CC1,/,/,/,7.57µM,/
O=C(Nc1ccc(CN2CCS(=O)(=O)CC2)cc1)c1ccccc1,.,.,.,.,/
Cc1nc(C)c(C(=O)Nc2ncc([N+](=O)[O-])s2)o1,?,?,?,1.9µM,0.891µM
SMILES,Rab9 prom act,ELG1 genotoxic,NPC1 promoter act,FLuc counter,SMN2 splice enh
Cc1ccc(-c2csc(NC(=O)c3ccccc3Cl)c2C(=O)O)cc1,.,.,.,27µM,/
N#Cc1ccccc1OCC(=O)Nc1ccc2c(c1)OCCCO2,3.2µM,.,2.2µM,17µM,/
CCOc1ccccc1CNC(=O)CCCN1C(=O)CCn2nc(-c3cccn3C)cc21,/,/,/,.,/
Cc1ccc(OCC(=O)Nc2ccc(F)cc2)c([N+](=O)[O-])n1,3.5µM,?,?,12µM,13µM
Cc1ccc(C)c(NC(=O)/C(C#N)=C/c2ccc[nH]2)c1,.,.,.,.,/
O=C(NNC(=O)c1ccc2c(=O)n3c(nc2c1)CCC3)c1ccc(Cl)cc1,.,.,.,.,/
Cc1ccc(-c2noc(CN3CCCCC3)n2)cc1,?,13µM,?,19µM,?
CC(=O)OCC(=O)[C@]12OC(C)(C)O[C@@H]1C[C@H]1[C@H]3CC=C4C[C@@H](O)CC[C@]4(C)[C@H]3CC[C@]12C,/,/,/,/,.[9.22 µM]
O=C(NC(=S)Nc1ncc(Br)cc1Br)c1ccccc1,.,?,?,21.3µM,/
Cc1cccc(/C(N)=N/OC(=O)N2CCOCC2)c1,.,.,.,17µM,.
O=C(/C=C/c1cccs1)N1CCCC1,.,.,.,.,/
N=c1oc2ccccc2cc1C(=O)Nc1cccc(F)c1,?,?,3.16µM,0.301µM,/
O=C(c1cn(-c2ccccc2)nc1-c1ccccc1)N1CCN(c2ccccn2)CC1,.,.,.,11µM,.
CCN(CCCNC(=O)c1ccc(Sc2ccc(F)cc2)c(NC(C)=O)c1)c1ccccc1,/,/,/,.,/
COc1ccc(NC(=O)C(=O)NCC(c2cccnc2)N2CCc3ccccc3C2)cc1 (stereo unspecified),/,/,/,0.38µM,/
COc1ccc(CCNC(=O)CCn2c(=O)c3ccccc3n(CC(=O)Nc3ccccc3F)c2=O)cc1OC,/,/,/,.,.
Cc1cc(/C=C2\SC(=O)N(C)C2=O)c(C)n1-c1ccc(S(N)(=O)=O)cc1,.,.,.,.,/
COc1cccc2c1OCC/C2=N\NC(=O)COc1ccccc1C,.,.,.,6.7µM,.
O=C(Nc1ccc(Cl)cn1)c1cccnc1,.,.,.,.,?
COc1ccc(C2C(C(=O)Nc3ccccc3)=C(C)Nc3nc(-c4ccccc4)nn32)cc1OC (stereo unspecified),/,/,/,.,.
Oc1c(C=NCc2ccccc2)sc2ccccc12,2.82µM,?,?,10.7µM,.
O=C(COc1ccc(Cl)cc1Cl)NNC(=S)Nc1ccc(F)cc1,.,.,.,17µM,/
Cc1cnc(C(=O)Nc2ccc(C(C)C)cc2)cn1,1.3µM,?,3.5µM,8.5µM,10µM
O=C(/C=C/c1ccco1)Nc1ccccc1N1CCCC1,.,.,.,.,.
COc1ccc(N2C(=O)c3ccccc3NC2c2ccc(OC)c(Cn3nnc4ccccc43)c2)cc1 (stereo unspecified),?,.,?,.,14.1µM
SMILES,Rab9 prom act,ELG1 genotoxic,NPC1 promoter act,FLuc counter,SMN2 splice enh
CCOc1ccc(-c2cn3c(n2)sc2cc(C(=O)NCCCN(CC)CC)ccc23)cc1,/,/,/,.,/
O=c1[nH]c(-c2ccc(O)cc2)nc2scc(-c3cccs3)c12,2µM,?,2.8µM,11µM,/
O=C(NC12CC3CC(CC(C3)C1)C2)c1ccc(Br)o1,.,.,.,17µM,/
Cc1ccccc1OC(=O)CSc1nnc(-c2cccs2)o1,/,/,/,.,/
Cc1ccc(-c2csc(NC(=O)c3cccc(S(=O)(=O)N4CCN(C)CC4)c3)n2)cc1,.,.,.,.,.
Cc1cc(=O)n2[nH]c(-c3ccco3)nc2n1,.,.,.,?,.
CN(C)c1ccc(Nc2ncnc3c2c(-c2ccccc2)cn3-c2cccc(Cl)c2)cc1,/,/,/,.,/
COC(=O)CCCc1nc2ccccc2s1,.,.,.,?,.
COc1ccc2c(c1)sc1ncc(C(=O)NCc3cccc(Cl)c3)c(=O)n12,/,/,/,.,.
Cc1cc(C)n(C(C)CC(=O)NCc2ccc(N(C)C)cc2)n1 (stereo unspecified),/,/,/,.,/
C/C(=N\Nc1nc(C(C)(C)C)cs1)c1ccccc1,1.1µM,3.7µM,1.4µM,2.1µM,/
COc1ccc2c(c1)C(=O)[C@H](OC(=O)NS(=O)(=O)c1ccc(C)cc1)[C@@H](c1ccc(OC)c(Br)c1)O2,/,/,/,/,.
CC(=O)Nc1sc(N/N=C\c2ccccc2F)nc1-c1cccs1,.,?,.,.,.
COc1ccc(C(=O)OCC(=O)NC2CC2)cc1OC,.,.,.,.,/
Cc1cc(C(=O)Nc2nc(C)c(C(=O)N(C)C)s2)ccc1[N+](=O)[O-],0.45µM,2.6µM,0.35µM,4.3µM,1.8µM
